As usually defined, the inhibition is the drop in the measured response relative to a control, in per cent.

Out of some 190,000 compounds screened, about 1,300 (0.68%) were called active. Many of the other results were omitted from the sample, so actives are more common in it than they were. Values without a mark were called inactive. Rule as the data show it: active = inhibition above about 50%; inactive = the rest.

The record followed here is PubChem BioAssay AID1220 (Sanford-Burnham Center for Chemical Genomics, 2008).

The target in this assay is Mannose-6-phosphate isomerase (Homo sapiens) (UniProt P34949). Briefly: MPI inhibition at elevated mannose 6-phosphate – biochemical, fluorescence intensity, high mannose 6-phosphate, primary screen (AID 1220). Conditions: recombinant PMI enzyme, coupled fluorescence intensity; at 20 µM; hits give high values.
Mannose-6-phosphate isomerase (Homo sapiens), sequence (P34949 whole entry, looked up): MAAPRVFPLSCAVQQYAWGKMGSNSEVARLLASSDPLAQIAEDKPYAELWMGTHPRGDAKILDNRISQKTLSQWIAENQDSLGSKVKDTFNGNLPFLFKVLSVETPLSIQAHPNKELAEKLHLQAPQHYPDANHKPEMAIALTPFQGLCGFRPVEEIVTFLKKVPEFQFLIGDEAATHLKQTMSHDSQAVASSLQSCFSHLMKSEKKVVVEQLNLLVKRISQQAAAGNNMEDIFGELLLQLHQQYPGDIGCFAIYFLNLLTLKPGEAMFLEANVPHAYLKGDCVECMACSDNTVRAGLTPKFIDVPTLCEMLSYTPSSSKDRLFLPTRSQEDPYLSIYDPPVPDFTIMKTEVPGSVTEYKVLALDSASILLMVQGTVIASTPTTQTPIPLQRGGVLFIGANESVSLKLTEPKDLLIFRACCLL
`COC(=O)C1=C(C)NC(C)=C([N+](=O)[O-])C1c1ccccc1C(F)(F)F` (stereo not given): the inhibition was -0.9%. Turning to `CCCCCC(=O)N/N=C/c1ccccc1[N+](=O)[O-]`, the inhibition is -6.7%. Under `CC(C)(C)c1ccc(OCC(=O)N/N=C/c2ccsc2)cc1` stands 54.9% (active); under `CCN1CCN(CC(=O)NC2CCCC2)C(=O)C1=O`, 5.9%; under `Cc1nn(C)c(C)c1N=Cc1c(O)ccc2ccccc12`, 50.3% (active). Regarding `CCS(=O)(=O)c1ccc2oc(SCC(=O)Nc3ccc(OC)cc3OC)nc2c1`, the inhibition was 14.5%. For the molecule `CC(C)OCCCNC(=S)NNC(=O)C(c1ccccc1)c1ccccc1`, the inhibition was -14.8%.

`COc1ccc(NC(=O)/C=C/c2ccc3c(c2)OCO3)cc1`: the inhibition is 8.9%.

`CCC1Cc2c(nc(N)c3c(N)nc(N4CCOCC4)c(C#N)c23)O1` (stereo not given): the inhibition was 61.5% (active). Under `COc1cc([N+](=O)[O-])cc2sc(NC(=O)C(C)(C)C)nc12` stands 17%. For `CC(=O)n1cc([C@H]2C=C(C(=O)NCc3ccccc3)O[C@@H](OCCCCO)C2)c2ccccc21`, the inhibition is 46.3%. Next, `COc1ccc(CCn2c(N)c(C(=O)NCc3ccco3)c3nc4ccccc4nc32)cc1`: 48.2%. For the molecule `O=C(CSc1nnnn1CCCO)Nc1ccc2c(c1)OCO2`, the inhibition is -12.3%. Turning to `Cc1ccc(NC(=O)CCC(=O)N/N=C/c2cccs2)cc1`, the inhibition is -0.5%. Next, `O=c1[nH]c2ccccc2n2c(-c3ccccc3)nnc12`: 74.5% (active); `COc1ccc(C(=O)NCCSc2ccccc2)cc1`: 7.1%; `O=C(CCNC(=O)Cn1ccc2ccccc2c1=O)NCCCN1CCN(c2ccc(F)cc2)CC1`: -5.7%. Take `N#Cc1ccsc1NC(=O)CN1CCN(c2ccc(O)cc2)CC1`: the inhibition was 54.7% (active). For the molecule `CCn1c(CN2CCN(CCO)CC2)nc2ccccc21`, the inhibition is 2.7%.

As to `O=c1cc(N2CCOCC2)c2ccccc2o1`, the inhibition was 4.1%.

For `CN1C(=O)NC(c2ccccc2)C2=C1CN(c1ccc3ccccc3c1)C2=O` (stereo not given), the inhibition is 9.4%. Under `O=c1oc(-c2ccccc2NS(=O)(=O)c2ccccc2)nc2ccccc12` stands -2.5%; under `CC(C)c1ccc(/C=N/Nc2cc(N3CCOCC3)nc(N3CCOCC3)n2)cc1`, 68.6% (active); under `COc1ccc(C2CC(=O)N3CN(c4ccc(C)c(Cl)c4)CSC3=C2C#N)cc1` (stereo not given), 19.1%.

For `CC(=O)c1ccc(NC(=S)N2CCN(c3cccc(Cl)c3)CC2)cc1`, the inhibition was -8.9%.

Consider `COC(=O)c1ccc(-c2sc3nc(N4CCOCC4)c4c(c3c2N)CCCC4)o1`, for which the inhibition is 20.1%. As for `O=C(Nc1ccccc1-c1ccccc1)C1CCC1`, the inhibition is 8.4%.

Regarding `O=C1CN(C(=O)COC(=O)c2cccc(OCc3ccccc3)c2)c2ccccc2N1`, the inhibition is 20.2%.

For the molecule `Fc1ccc(NC(=S)Nc2cccc3cnccc23)cc1`, the inhibition was -10.5%. Under `c1coc(C2=Nc3cccc4cccc(c34)N2)c1` stands 63.6% (active); under `CC(C)OCCCNC(=O)c1ccc(N(C)S(C)(=O)=O)cc1`, 6.8%.

`COc1ccc(S(=O)(=O)Nc2cc(Sc3ncn[nH]3)c(O)c3ccccc23)cc1`: the inhibition was 72.4% (active). As to `CCCn1c(SCc2ccccn2)nc2c1c(=O)n(C)c(=O)n2C`, the inhibition was 4.6%. On to `Cc1cc(=O)n2ccccc2c1C#N`, for which the inhibition was 3.5%. Under `CC(C)C(=O)Nc1ccc(C(=O)N2CCCCCC2)cc1` stands -8.1%.

On to `COc1ccc([N+](=O)[O-])cc1COc1ccc2c(-c3ccccc3)cc(=O)oc2c1`, for which the inhibition is -4.2%. Under `O=C1C(Cl)=C(NCCCO)C(=O)c2ccccc21` stands 2.8%; under `O=C(NNc1cc(N2CCOCC2)nc(N2CCOCC2)n1)c1ccc(Cl)c(Cl)c1`, 48.8%; under `CC(=O)Oc1ccc2c(c1)c(C(C)=O)c(C)n2C`, -2.9%. Turning to `Cc1ccc(N2C(=S)SC3CS(=O)(=O)CC32)cc1` (stereo not given), the inhibition is -0.7%. Under `Cc1[nH]c2ccccc2c1/C=C/C(=O)c1ccccc1` stands 3.9%; under `CCOc1ccc(C(CC(=O)O)NC(=O)c2cccs2)cc1OC` (stereo not given), -10.3%. In the case of `Cc1ccc(S(=O)(=O)c2c(N)n(CCCO)c3nc4ccccc4nc23)cc1`, the inhibition is 8.6%.

As for `COC(=O)c1ccccc1N/C=C1\CCc2c(c(C)nn2-c2ccccn2)C1=O`, the inhibition is 73.6% (active).

Take `Cc1onc(-c2c(F)cccc2Cl)c1C(=O)N1CCCc2ccccc21`: the inhibition was 4.2%.

Turning to `CCc1ccc(C(=O)CSc2ncn[nH]2)cc1`, the inhibition was -20.5%. Next, `NC(=O)C1=C[C@@H](c2ccc(Br)cc2)C[C@@H](OCCCCO)O1`: 66.1% (active); `CC(=O)N(C(C)=O)n1c(/C=C/c2cccc([N+](=O)[O-])c2)nc2ccccc2c1=O`: 15.3%. Under `Cc1c2c(c(C)n1C)C(C(=O)NC1CCCCC1)N(Cc1ccccc1)C2=O` (stereo not given) stands -4.7%; under `Cc1ccc(N(C(=O)C2CCCO2)C2C=CS(=O)(=O)C2)cc1Cl` (stereo not given), 0.2%. For `CCn1ncc(NC(=S)Nc2ccc3c(c2)OCO3)c1C(N)=O`, the inhibition is 57.3% (active). Next, `Cc1cccc(C(=O)NCCN(C)C)c1`: 3%; `O=C1CC(c2ccc(F)cc2)CC2=C1C=Nc1ccccc1N2` (stereo not given): -4.8%.

Consider `CCOC(=O)c1ccccc1N/C=C1\CCCCC1=O`, for which the inhibition was -11.5%.

In the case of `O=C(COc1ccc([N+](=O)[O-])cc1)NCc1ccncc1`, the inhibition was -2.2%. Next, `COc1cc(/C=C(\C#N)C(=O)c2c(C)[nH]c3ccccc23)cc(OC)c1OC`: 10.2%; `FC(F)(F)C1=CC(c2ccccc2)=NCCN1`: 0.2%; `Cc1ccc(NC(=O)CN(C)S(=O)(=O)c2cccc3cccnc23)cc1`: 15.3%. Consider `O=C(O)Cc1ccc(N=Cc2c(O)ccc3ccccc23)cc1`, for which the inhibition was 58.7% (active). Under `CCc1ccc(NCc2cc3c(C)nn(-c4ccccc4)c3[nH]c2=O)cc1` stands 8.8%.
